Gal4-VP16 FLuc: Gal4-VP16 reporter inhibition counter-screen; Potency, µM (doses to about 53.6 µM), for inactives: at the top dose activity, negative = inhibition, actives largely listed as inhibitors; 3.5% of 310,000 active; Drosophila S2 Gal4-VP16 UAS-luciferase, luminescence, 20 h;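 also: Gal4-VP16 expression switched on by copper sulfate through the metallothionein promoter; % is scaled to controls: 0 for no effect and ±100 for the full control effect; nearly all actives have a fitted effect of over 50% in size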
Sfp inh: inhibitors of Bacillus subtilis Sfp phosphopantetheinyl transferase | Q9F4F7 | Biochemical Sfp PPTase activity, qHTS | Potency, µM, without a hit: largest response in the series, negative = inhibition, most hits filed as inhibitors | 3.5% of 310,000 active;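 also: the enzyme is Sfp with the accession as filed and its product quenches rhodamine fluorescence; 0% = enzyme reaction without inhibitor and -100% = no enzyme wells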
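Reaction rates are the 30-min fluorescence difference (ex 525, em 598 nm) in wells containing 15 nM Sfp, 5 uM rhodamine-CoA and 12.5 uM BHQ-2-YbbR at pH 7.6 with 10 mM MgCl2.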
PINK1 expr mod: changes PINK1 expression; PINK1 immunofluorescence, high-content cytometry, 24 h; Potency, µM (top dose mostly 76.6 µM), without a hit: top-dose activation (PINK1 increase), actives largely listed as activators; 0.2% of 410,000 active; AID 624263; active = well fitted activation curve with a large enough effect; inconclusive = small, poorly fitted or top-dose-only effect; cell line not stated here; also: % of control where 0% means no effect; nearly all actives have a fitted effect of over 65% in size
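Stable cell line treated 24 h with compounds at 5 concentrations (CCCP controls), then fixed and immunostained for PINK1 plus nuclear and cell stains; PINK1 immunofluorescence quantified by laser-scanning microplate cytometry.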
Epigenetic derep: regulators of epigenetic silencing causing reporter derepression in mouse cells | murine LDR cells, GFP reporter derepression, 30 h | Potency, µM (highest dose often 53.9 µM), for inactives: at the top dose GFP activation, usual class: activators | 0.2% of 280,000 active; also: % of control where 0% means no effect; nearly all actives have a fitted effect of over 60% in size
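Murine LDR cells bearing a silenced CMV-driven GFP reporter were exposed to compound for 30 h at 37 C. After PBS washes, GFP-positive cells (20-120 um objects) counted by laser-scanning microplate cytometry.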
RORgamma inh: inhibitors of mouse ROR gamma transcriptional activity; P51450; Drosophila S2 Gal4-RORgamma UAS-luciferase reporter, 20 h; Potency, µM (series often up to 53.6 µM), without a hit: top-dose activity change, negative = inhibition, usual class: inhibitors; 5.4% of 310,000 active; also: % is scaled to controls: 0 for no effect and ±100 for the full control effect; nearly all actives have a fitted effect of over 60% in size
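ROR gamma transcriptional activity was tracked as Gal4-UAS luciferase output in stably transfected Drosophila Schneider cells, with compound added 1 hr before 700 uM copper sulfate induction and a 20 hr ambient-temperature incubation.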
ClpP mod: qHTS Assay for Activators of ClpP. ATP-dependent Clp protease proteolytic subunit (Bacillus subtilis (strain 168)), P80244. purified B. subtilis ClpP, FRET peptide cleavage, 20 min. Potency, µM (doses to about 57.5 µM), for inactives: top-dose activity change, negative = active. 1.9% of 340,000 active; active = well fitted falling curve with a large enough effect; inconclusive = small, poorly fitted or top-dose-only effect; inactive = no such curve, though single readings can be large or run the other way; also: the source files actives as falling curves though it sought activators and does not explain the sign; nearly all actives have a fitted effect of over 65% in size
Target sequence (P80244 whole entry, looked up): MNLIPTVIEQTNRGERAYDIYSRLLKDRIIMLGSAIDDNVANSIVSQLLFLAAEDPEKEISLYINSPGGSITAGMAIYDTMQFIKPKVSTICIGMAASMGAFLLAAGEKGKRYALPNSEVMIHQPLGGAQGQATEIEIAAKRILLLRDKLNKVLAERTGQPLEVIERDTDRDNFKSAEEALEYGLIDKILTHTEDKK
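ClpP 10 microg/mL final, pH 8 Tris/KCl buffer with BSA, glycerol, Tween-20; compound pinned in; FRET-FV substrate; RT 20 min; Ex320/Em430; ΔFRET vs ADEP 5.8 microM, DMSO, no enzyme.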
Starred values were filed as active, the others as inactive; u = inconclusive; x = no result shown; [ ] = remark or other dose. A selection: hits, their analogues and other compounds. The true share with any hit is near 8.1%. Unless noted, calls follow the shape of the dose curve; as a rule, active = well fitted curve in the direction sought with a large enough effect; inconclusive = small, poorly fitted or top-dose-only effect, or another doubt; inactive = no such curve, though single readings can be large; an effect the other way counts as inactive or inconclusive. Potency is read from the fitted curve at half-maximal effect.

SMILES	Gal4-VP16 FLuc	Sfp inh	PINK1 expr mod	Epigenetic derep	RORgamma inh	ClpP mod
CC(=O)c1cccc(CN2CCCC(C(=O)Nc3ccc(-c4ccco4)cc3)C2)c1 (centres undefined)	1%	56µM*	2%	x	2%	1%
Cc1ccc(C)c(CSc2nnc(C)n3c2cc2sccc23)c1	x	x	1%	-3%	x	u
Cc1cc(COc2ccccc2)oc1C(=O)O	6.3µM*	u	0%	x	5µM*	-2%
CCc1nnc(NC(=O)C2CCCO2)s1 (centres undefined)	-10%	5%	2%	2%	-5%	-2%
Cc1ccc(/C=C/C(=O)N2CCN(S(=O)(=O)/C=C/c3ccccc3)CC2)o1	11%	7.9µM*	0%	-1%	u	2%
COC(=O)c1cc(=O)nc2sc(-c3ccccc3)nn12	0%	17%	12%[38.3 µM]	1%	0%	28µM*
N#Cc1c(SCC(=O)Nc2cccc(F)c2)sc2c(O)cc(=O)[nH]c12	-1%	56µM*	0%	x	4%	x
CCOC(=O)c1c(NC(=O)CNCCOC)sc2c1CCCC2	1.6µM*	-2%	0%	0%	1.3µM*	-8%
CCc1ccccc1NC(=O)C1CCN(C2=NS(=O)(=O)C(c3ccc(C)c(C)c3)=C2C)CC1	x	x	10%	12%	x	2%
C=CCn1c(SCc2nc3ccccc3c(=O)[nH]2)nc2scc(C3CC3)c2c1=O	18%	56µM*	-1%	u	31%	x
COc1ccc(NS(=O)(=O)c2ccc(-c3cnc(C4CC4)o3)cc2)cc1Cl	x	x	1%	2%	x	-2%
Cc1ccn2c(Nc3ccccc3C)c(-c3ccccc3)nc2c1	x	x	-1%	-1%	x	4%
O=C(CN1CCOCC1)c1c[nH]c2ccccc12	0%	14%	0%	-1%	-25%	-7%
O=[N+]([O-])c1ccc(N2CCCCC2)s1	0%	50µM*	-1%	-4%	1%	x
Cc1n[nH]c(C)c1S(=O)(=O)N(CC(=O)NCc1ccccc1Cl)c1ccc(C(C)C)cc1	x	x	10%	1%	x	-2%
COc1ccccc1CNC(=O)CSc1n[nH]c(N)n1	1%	-10%	2%	x	-31%	x
Cc1cc(C)c(Cn2cnc3ccccc32)c(C)c1	-56%	6%	6%	1%	5.6µM*	x
Cn1c(=N)c(S(=O)(=O)c2ccccc2)cc2c(=O)n3ccccc3nc21	3%	9%	9%	-1%	-43%	7.9µM*
O=C(CSc1nc2ccccc2c(=O)n1CCCN1CCOCC1)Nc1ccc(F)c(Cl)c1	x	x	1%	x	x	-2%
Cc1ccc(CN2CCC(CNC(=O)c3cnn(-c4ccccc4)c3C3CCN(C(=O)OC(C)(C)C)CC3)CC2)cc1	x	x	2%	0%	x	-3%
CCOC(=O)c1nnn(-c2ccc(OC)cc2)c1N	22%	20%	-2%	1%	3%	-6%
Cc1cccc(C(=O)NC2CCN(C(=S)NCc3ccco3)CC2)c1	-5%	7%	-5%[38.3 µM]	1%	3%	-2%
CCOC(=O)c1ccc(-n2[nH]c(-c3ccccc3)cc2=O)cc1	5.6µM*	17%	28%[38.3 µM]	-3%	u	-4%
Cc1nc(SCC(=O)NCc2ccco2)nc(C)c1C	-4%	50µM*	-3%	2%	7.1µM*	1%
Cc1ccccc1NC(=O)CS(=O)(=O)c1cccc2nsnc12	x	x	-5%	0%	x	-5%
CC(C)n1cc(CN2CCC(Oc3ccc(C(=O)N4CCCCC4)cc3)CC2)cn1	-3%	7%	-2%	x	-34%	22µM*
CC(C)=CC(=O)Nc1ccccc1Br	8%	14%	0%[38.3 µM]	-1%	16%	1.3µM*

Screens as filed in PubChem BioAssay.
